# The campaign covered roughly 2,300 compounds. About 900 (39%) were called active.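 Rule for the calls: active = mean duplicate percent inhibition, scaled so buffer wells are 0 and the reference blocker 100, over three buffer SD above buffer mean; inactive = the rest.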 Not all results are given here.
# Molecular target: Anoctamin-1 (Mus musculus) (UniProt Q8BHY3)
# Test: blockers of mouse ANO1 channel, retest – cell-based, re-confirmation, confirmation (AID 652189)
# Conditions: HEK293 TMEM16A/YFP-H148Q, iodide quench fluorescence, at 10 µM, ionomycin added to raise cell calcium; hits give high values
# Sequence of Anoctamin-1 (Mus musculus) (Q8BHY3 whole entry, looked up): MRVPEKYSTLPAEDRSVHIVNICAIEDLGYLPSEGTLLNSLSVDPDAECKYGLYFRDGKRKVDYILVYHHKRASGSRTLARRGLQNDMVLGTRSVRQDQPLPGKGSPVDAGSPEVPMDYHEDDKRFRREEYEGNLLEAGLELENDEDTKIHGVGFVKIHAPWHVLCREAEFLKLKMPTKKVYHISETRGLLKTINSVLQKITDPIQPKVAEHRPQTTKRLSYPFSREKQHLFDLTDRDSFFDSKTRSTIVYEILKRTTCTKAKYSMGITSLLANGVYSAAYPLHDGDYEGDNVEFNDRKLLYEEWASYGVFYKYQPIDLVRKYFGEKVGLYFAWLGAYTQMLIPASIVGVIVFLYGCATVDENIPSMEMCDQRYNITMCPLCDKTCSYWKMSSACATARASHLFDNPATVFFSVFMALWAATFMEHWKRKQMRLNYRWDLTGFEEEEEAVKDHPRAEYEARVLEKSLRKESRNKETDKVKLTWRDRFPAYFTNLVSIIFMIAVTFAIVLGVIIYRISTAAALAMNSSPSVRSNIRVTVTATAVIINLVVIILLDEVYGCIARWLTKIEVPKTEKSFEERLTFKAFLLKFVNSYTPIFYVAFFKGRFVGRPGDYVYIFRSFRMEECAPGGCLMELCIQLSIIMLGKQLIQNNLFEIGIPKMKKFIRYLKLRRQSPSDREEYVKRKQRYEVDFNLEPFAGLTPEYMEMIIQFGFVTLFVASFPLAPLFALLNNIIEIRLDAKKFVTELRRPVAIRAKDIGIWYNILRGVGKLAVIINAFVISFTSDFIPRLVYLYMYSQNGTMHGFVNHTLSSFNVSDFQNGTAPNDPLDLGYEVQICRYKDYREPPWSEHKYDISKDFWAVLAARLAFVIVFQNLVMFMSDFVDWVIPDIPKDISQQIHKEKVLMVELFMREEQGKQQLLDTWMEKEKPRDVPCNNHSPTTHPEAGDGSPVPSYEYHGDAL
row,Compound,inhibition
1,CCCCCn1c(=O)c(C(=O)NCc2ccccn2)c(O)c2ccccc21,23% (active)
2,CCN(CC)C(=O)c1ccc(NC(=O)c2cc(-n3cnnc3)ccc2Cl)cc1,inactive
3,CCOc1cccc(=NC2CCCCC2)c2c(C)[nH]c(C)c12,inactive

# Reference: PubChem BioAssay AID652189 (Johns Hopkins Ion Channel Center, 2013)
